Hit rate of the full screen: of about 310,000 compounds, about 2,200 (0.71%) showed an effect of 50% or more. Effects have a minus sign here. The list comes from a sample in which strong results are over-represented; it also holds similar structures and randomly drawn compounds.
Each compound was assayed against human ether-à-go-go-related gene (hERG) potassium channel (human, UniProt Q12809) (assay: primary screen, population patch clamp on CHO cells stably expressing hERG; higher = less effect of the substance).
Chain of human ether-à-go-go-related gene (hERG) potassium channel (Q12809 whole entry, looked up): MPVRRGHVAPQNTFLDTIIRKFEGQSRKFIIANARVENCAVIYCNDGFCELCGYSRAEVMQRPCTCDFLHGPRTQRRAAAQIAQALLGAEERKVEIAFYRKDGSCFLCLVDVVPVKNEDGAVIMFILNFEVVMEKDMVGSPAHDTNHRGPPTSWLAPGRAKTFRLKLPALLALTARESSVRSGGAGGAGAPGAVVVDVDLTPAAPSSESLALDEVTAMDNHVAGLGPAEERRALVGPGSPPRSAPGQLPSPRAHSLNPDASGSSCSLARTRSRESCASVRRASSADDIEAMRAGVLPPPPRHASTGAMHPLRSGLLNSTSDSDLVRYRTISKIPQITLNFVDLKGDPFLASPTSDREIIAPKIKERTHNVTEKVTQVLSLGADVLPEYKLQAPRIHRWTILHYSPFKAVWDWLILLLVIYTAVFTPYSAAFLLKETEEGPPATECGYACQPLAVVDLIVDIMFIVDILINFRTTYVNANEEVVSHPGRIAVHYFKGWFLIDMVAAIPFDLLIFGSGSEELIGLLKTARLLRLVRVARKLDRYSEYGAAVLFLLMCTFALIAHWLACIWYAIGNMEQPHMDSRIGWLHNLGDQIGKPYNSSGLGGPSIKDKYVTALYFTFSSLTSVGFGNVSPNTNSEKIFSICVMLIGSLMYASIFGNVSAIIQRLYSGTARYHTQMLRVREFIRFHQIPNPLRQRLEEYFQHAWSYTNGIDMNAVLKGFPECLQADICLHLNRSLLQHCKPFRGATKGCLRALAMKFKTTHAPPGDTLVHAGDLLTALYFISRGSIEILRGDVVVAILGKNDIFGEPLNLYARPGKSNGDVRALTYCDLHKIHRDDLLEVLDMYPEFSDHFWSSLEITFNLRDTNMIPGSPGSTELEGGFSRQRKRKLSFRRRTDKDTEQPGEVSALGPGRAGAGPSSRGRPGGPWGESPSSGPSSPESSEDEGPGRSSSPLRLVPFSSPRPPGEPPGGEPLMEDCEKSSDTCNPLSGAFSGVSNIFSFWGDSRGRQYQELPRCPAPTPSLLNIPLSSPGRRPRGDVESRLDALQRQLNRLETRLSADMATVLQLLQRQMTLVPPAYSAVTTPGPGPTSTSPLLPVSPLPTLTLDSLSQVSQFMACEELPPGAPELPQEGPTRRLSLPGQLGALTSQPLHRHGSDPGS

SMILES | hERG current change (%, negative = inhibition) at 1uM
COC(=O)c1sc(NC(=S)NC(=O)c2ccccc2F)nc1C | 2.7%
Nc1nc(CN2CCN(c3ccccc3)CC2)nc(Nc2ccc(Cl)cc2)n1 | -44.8%
CC(C)C(NC(=O)c1ccccc1)c1nnc(SCC(=O)Nc2nccs2)n1C (stereo not drawn) | 15.7%
Br.O=C(CN1C2=NCCN2c2ccccc21)c1ccc(Br)cc1 | -28.4%
O=C(N/N=C/c1ccc2c(c1)OCO2)c1ccc(COCC(F)(F)C(F)F)cc1 | 9.11%
Cc1ccc(-c2nnc3n2CCCCC3)cc1 | 0.609%
Cc1cc(C)c(S(=O)(=O)Cc2ccc(Cl)cc2)c(=O)[nH]1 | 9.42%
COc1ccc(C(=O)C2CCCN(C/C=C/c3ccccc3OC)C2)c(OC)c1 (stereo not drawn) | -78.6%
CCc1ccc2c(CN3CCOCC3)cc(=O)oc2c1 | -4.5%
COc1ccc(N2CCN(C(=O)c3oc4ccccc4c3NC(=O)Cc3cccc(OC)c3)CC2)cc1 | 3.16%
COc1ccc(CCC(=O)N2CCN(C3CCCCC3)CC2)cc1 | -56.7%
Cc1ccc(-n2c(N)c(C#N)c(-c3ccc(Cl)cc3)c(C#N)c2=O)cc1 | 10.8%
Cc1ccc(C)c(N2CCN(CCCNC(=O)Cn3cccc3C(=O)c3ccccc3C)CC2)c1 | -22.1%
C=CCn1c(SCC(=O)NNC(=O)Nc2ccc(C)cc2)nnc1-c1ccccc1 | 1.92%
c1ccc2oc(SCc3cn4ccccc4n3)nc2c1 | -12.5%
C=CCn1c(=N)c(C(=O)NCCCOC)cc2c(=O)n3ccccc3nc21 | -22.3%
Cc1cccn2c(=O)c3cc(C(=O)NC(C)C)c(=N)n(Cc4ccncc4)c3nc12 | -67.2%
O=C(NCCc1ccccc1)/C(=C\c1ccc([N+](=O)[O-])cc1)NC(=O)c1ccccc1 | 3.17%
CCN1CCN(c2ccc([N+](=O)[O-])cc2C#N)CC1 | -49.8%
O=C(NCC1CCCO1)c1ccc2c(=O)n(CC3CCCO3)c(SCC(=O)N3CCCC3)nc2c1 (stereo not drawn) | 5.44%
c1coc(-c2nnc(SCc3cn4ccccc4n3)o2)c1 | -2.53%

SMILES | hERG current change (%, negative = inhibition) at 1uM
O=C(OCCN1C(=O)c2ccccc2C1=O)c1cccs1 | 11.9%
COc1ccc(Nc2nc(N3CCCC3)nc3ccccc23)c(OC)c1 | -7.36%
Cc1ccc(S(=O)(=O)N2CCOCC2)cc1NC(=O)COC(=O)CNC(=O)c1ccc(C(C)(C)C)cc1 | 20.2%
COc1ccc(S(=O)(=O)NCC2CCCN(Cc3ccc(O)cc3)C2)cc1 (stereo not drawn) | -12.2%
COc1ccc(N2C(=O)C(Cl)=C(N3CCCC(C)C3)C2=O)cc1 (stereo not drawn) | 9.04%
CCOC(=O)c1c(C)n(CC(O)c2ccccc2)c2ccc(O)cc12 (stereo not drawn) | 13.6%
Cc1ccccc1-n1cc(-c2ccc(Br)cc2)nc1SCC(N)=O | 10.3%
O=C(CC(=O)N/N=C/c1ccccc1)NCc1ccccc1 | 8.85%
CSc1ccccc1NS(=O)(=O)c1cccc2nonc12 | 7.17%
O=C(NCc1ccccc1)c1cnsn1 | 7.4%
Cc1cccn2c(=O)c3cc(C(=O)NCCN4CCOCC4)n(C)c3nc12 | 9.82%
O=C(CCN1C(=O)/C(=C/c2ccc(F)cc2)SC1=S)NNC(=O)c1cccnc1 | 1.06%
CCOc1ccc(CN2CCC(n3nccc3NC(=O)CCCc3ccccc3)CC2)cc1 | -88.8%
CCOc1ccc(-c2nc(CN3CCCCC3CCn3cccn3)c(C)o2)cc1 (stereo not drawn) | -24.9%
Cc1cccc(C(=O)Nc2cccc3cccnc23)c1 | 17.4%
O=C(Nc1ccnn1C1CCN(CCCC2CCCC2)CC1)c1ccccc1 | -60.9%
CCN1CCN(C(=O)c2cc3c(=O)n(C)c4ccccc4c3n2C)CC1 | 8.54%
CCn1ncc(CN2CCCC(CNC(=O)c3ccc(F)cc3)C2)c1C (stereo not drawn) | 1.73%
CCOC(=O)N1CCN(C(=O)c2sc3nc(-c4ccc(F)cc4)cn3c2C)CC1 | -22.3%
Cc1cc(C)c(CN2CCCC(CNC(=O)c3ccc(F)cc3)C2)c(-n2cccn2)c1 (stereo not drawn) | -85.4%
COc1ccc(CCn2c(=N)c(C(=O)N3CCN(C)CC3)cc3c(=O)n4ccccc4nc32)cc1 | -2.76%

SMILES | hERG current change (%, negative = inhibition) at 1uM
COc1cc(CCC(=O)N2CCN(c3ccc([N+](=O)[O-])cc3)CC2)cc(OC)c1OC | -83.6%
CN(C)S(=O)(=O)c1ccc(N2CCCC2)c(C(=O)N2CCN(c3ccc([N+](=O)[O-])cc3)CC2)c1 | -84%
COc1ccc(C2CC(=O)C(C=NCCN3CCN(C(C)=O)CC3)=C(O)C2)cc1 (stereo not drawn) | 0.835%
CC(C)Oc1cccc(C(=O)C2CCCN(Cc3cccn3-c3ccccn3)C2)c1 (stereo not drawn) | -81.7%
O=C(C[n+]1cccc2ccccc21)c1ccccc1.[Br-] | 8.9%
Cc1cc(C(C)(C)CC(C)(C)C)ccc1OCCOCC[N+](C)(C)Cc1ccccc1.[Cl-] | -62%
CCCCCCCNC(=O)C1(CC2CC(c3ccc(Cl)cc3)=NO2)CCN(C(=O)CCCCCBr)CC1 (stereo not drawn) | -52.1%
CCn1c(/N=C/c2ccc(OC)cc2O)nc2ccccc21 | 14%
Cc1cccc(C(=O)NC(=S)Nc2ccccc2C(=O)O)c1 | 6.08%
O=C(OCc1ccc([N+](=O)[O-])cc1)C1CC(=O)N(c2ccccc2)C1 (stereo not drawn) | -36%
Cc1cccc(-n2c(SCC(=O)Nc3nonc3C)nnc2-c2ccoc2C)c1 | -81.9%
ON1C2CCCCC2N(O)C1c1c(F)c(F)c(F)c(F)c1F (stereo not drawn) | 17.7%
COc1cccc(CNC(=O)CCC2CCCN(c3cc(C)nc(N4CCCC4)n3)C2)c1 (stereo not drawn) | -74%
CN(CC1CCCN(CCc2ccc(Cl)cc2)C1)C(=O)c1ccoc1 (stereo not drawn) | -85.3%
CC[C@H]1CN(C)CCc2c([nH]c3ccccc23)C(=O)C[C@@H]1/C(=C\OC)C(=O)OC | -53.3%
Cc1ccc2c(c1)Oc1ccc(NC(=O)CCCl)cc1C(=O)N2 | 3.94%
Cc1ccc(N2C(=O)N(CC(=O)Nc3ccc(C)cc3C)C(=O)C2C)cc1 (stereo not drawn) | 7.69%
COCCCN(C)C1CCN(C(=O)Nc2ccc(F)cc2)CC1 | -2.37%
O=C(c1cccc(S(=O)(=O)NCc2ccccc2)c1)N1CCCCC1 | 9.32%
O=C(CN1CCN(C(=O)C2CC2)CC1)Nc1cc(C(F)(F)F)cc(C(F)(F)F)c1 | -5.9%
CCCn1c(N)c(C(=O)CN(C)CC(=O)Nc2c(Cl)cccc2Cl)c(=O)[nH]c1=O | 0.55%

SMILES | hERG current change (%, negative = inhibition) at 1uM
O=C(O)C(=O)O.c1ccc(COc2ccc(OCCCCN3CCCCC3)cc2)cc1 | -46.8%
COc1cccc(C(=O)Nc2cccc(-c3nnc(-c4ccco4)o3)c2)c1 | -1.01%
CCc1nn(CC(=O)NCCCN2CCN(C)CC2)c(=O)c2cc3sccc3n12 | 5.53%
CCCCCc1nnc(NC(=O)C2=COCCO2)s1 | 6.91%
O=c1c2cn[nH]c2[nH]c(=S)n1-c1ccccc1 | 14.3%
CN1CCN(C(=O)c2ccc(Oc3ccc([N+](=O)[O-])cc3)cc2)CC1 | -11.7%
Cc1c(C(=O)N2CCN(CCc3ccccn3)CC2)oc2ccc(Cl)cc12 | -84.6%
CCOC(=O)C1CCN(C2CC(=O)N(c3ccc(OCC)cc3)C2=O)CC1 (stereo not drawn) | 2.22%
S=c1[nH]cnc2scc(-c3ccc(Cl)cc3)c12 | 10.5%
O=C(CCn1c(=O)sc2ccccc21)Nc1ccon1 | 4.85%
CN1C2C=C(N(C(=O)c3ccc(Cl)cc3)c3ccccc3)CC1CC2.Cl (stereo not drawn) | -69.8%
COc1ccc(NC(=O)c2cc3c(=O)n4ccccc4nc3n2C)cc1OC | 11.4%
COc1ccc(CCNC(=O)CSc2n[nH]c(N)n2)cc1OC | 18.1%
CN(C)S(=O)(=O)c1cc(NC(=O)CNCCN2CCOCC2)ccc1Cl.O=C(O)C(=O)O | 7.62%
CC1(C)C(=O)OC(c2c3ccccc3cc3ccccc23)C(C)(C)C1=O (stereo not drawn) | 0.485%
CCOC(=O)c1[nH]c2ccc(Br)cc2c1NC(=O)CCN1CCCC(C)C1 (stereo not drawn) | -66.8%
COc1ccc(Cl)cc1NC(=O)C(C)N1CCN(C/C=C/c2ccccc2)CC1.O=C(O)C(=O)O (stereo not drawn) | -14.3%
CC(=O)Nc1cc2c(cc1NC(=O)c1cnccn1)OCCO2 | 19.8%
COc1cc(/C=N/NC(=O)C2CCN(CC(O)COCc3ccccc3)CC2)cc(OC)c1OC (stereo not drawn) | -34.2%
Cc1ccc2nc3c(cc(C(=O)NCCc4ccccc4)c(=N)n3CCN3CCOCC3)c(=O)n2c1 | -82.9%
O=C(NCCOc1ccccc1)C1CCC(=O)N(CCc2ccc(Cl)cc2)C1 (stereo not drawn) | -45%
